An excerpt weighted towards active compounds, which were near 12% of everything screened.
L major viab: Leishmania major promastigote growth inhibition; Leishmania major promastigotes, resazurin fluorescence viability; inhibition, % at 10 µM; hit rate 9% among 200,000; AID 1063; in the data active = inhibition above about 50%;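 also: promastigotes grown with compound for 44 hours at 28 °C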
Cl transport mod: modulates chloride dependent transport by human KCC2. KCC2 cells, thallium flux FluoZin-2 fluorescence. Q9H2X9. hit rate 2.2% among 190,000. B-score of Tl+ flux slope (higher = more flux/activation; lower = inhibition) at 10 µM;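 active = thallium flux slope and its plate-corrected score both differing from the plate sample mean at a set confidence after two filtering rounds, in either direction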;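 also: slope of fluorescence scaled to starting intensity during 10 to 20 s after thallium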
Calpain2 inh: blocks pig calpain II enzyme activity; purified calpain II, fluorogenic peptide substrate, 30 min; hit rate 0.37% among 220,000; inhibition, % at 16 µM; AID 1236;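 active = inhibition above about 50%, limit read from the data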
WT yeast gro inh: growth inhibition of WT yeast, mitochondrial fusion screen; mitochondrial fusion phenotypic screen, WT strain; inhibition, % at 10 µM; hit rate 2.1% among 190,000; AID 1362; in the data active = inhibition above about 58%; tested in S. cerevisiae
ROMK primary: human ROMK K+ channel modulation, primary screen | P48048 | Tet-inducible ROMK, thallium flux fluorescence; actives lie on both sides | B-score at 10 µM | hit rate 2% among 130,000 | AID 1918;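 active = signal ratio slope over the read window, or its plate-corrected B-score, at least 3 SD from the plate mean, either direction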;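 also: B-score of the F/F0 ratio slope over 7 to 12 s after thallium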
Target sequence (P48048 whole entry, looked up): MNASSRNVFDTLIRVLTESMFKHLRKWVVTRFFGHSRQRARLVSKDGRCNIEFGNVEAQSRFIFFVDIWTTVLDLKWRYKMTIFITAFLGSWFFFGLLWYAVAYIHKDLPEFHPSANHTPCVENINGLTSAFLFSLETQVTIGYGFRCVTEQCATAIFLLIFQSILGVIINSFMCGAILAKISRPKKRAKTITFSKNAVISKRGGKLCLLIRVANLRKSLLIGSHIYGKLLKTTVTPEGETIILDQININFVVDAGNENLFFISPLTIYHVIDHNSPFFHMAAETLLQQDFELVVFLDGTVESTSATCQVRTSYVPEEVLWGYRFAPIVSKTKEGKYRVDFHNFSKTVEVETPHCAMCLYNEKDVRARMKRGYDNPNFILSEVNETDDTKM
Active calls of the source: *; / = not tested or not shown.

SMILES | L major viab | Cl transport mod | Calpain2 inh | WT yeast gro inh | ROMK primary
CCCC1(C(=O)O)NC(c2ccc(OC)cc2O)C2C(=O)N(c3ccc(OC)cc3)C(=O)C21 (stereo not given) | -9 | -1.2 | -6 | 12 | /
CCOC(=O)c1c(C)nc2ccccc2c1-c1ccccc1 | -2 | -1.5 | 3 | -6 | /
COc1ccc(NC(=O)CN2CCN(c3nc(-c4ccc(F)cc4)cs3)CC2)c(OC)c1 | -4 | -0.19 | 56* | 27 | 0.045
O=C1NC(=O)/C(=C/c2cccc([N+](=O)[O-])c2)N1 | / | 0.73 | -16 | / | /
COc1ccc2[nH]c(C(=O)N3CCCN(Cc4ccc(F)cc4)CC3)cc2c1 | / | 0.21 | -67 | / | /
Cc1cc(/C=N/NC(=O)c2ccccc2F)c(C)n1-c1ccccc1 | 2 | -1.6 | 31 | -7 | 4.2*
COc1cc(/C=C2\CC/C(=C\c3cc(OC)c(OC)c(OC)c3)C2=O)cc(OC)c1OC | 96* | 0.079 | 1 | -24 | -0.032
CCOC(=O)C1(Cc2ccccc2)CCN(Cc2cnn(CC)c2)CC1 | 6 | 0.68 | 0 | 12 | -0.17
Cc1ccc(-c2nc(N)sc2C)cc1 | 10 | 0.035 | 14 | 19 | 0.66
CC(C)c1ccc(N=c2c([N+](=O)[O-])nn(-c3ccc4c(c3)OCCO4)n2O)cc1 | 2 | 0.016 | 15 | 29 | 0.12
CCC(=O)Nc1nnc(SCC(=O)Nc2ccc(F)cc2)s1 | 9 | -0.069 | -23 | 17 | /
CCCCN(CC)C(=S)Nc1ccc2nc(N3CCN(C)CC3)cc(C)c2c1 | 53* | 2.1 | -6 | 8 | -0.55
COc1ccccc1NC(=O)N1CCCC(c2nc3c(nnn3Cc3ccc(C)cc3)c(=O)[nH]2)C1 (stereo not given) | 52* | / | -33 | -5 | -1.8
Cc1ccc(-n2cc(CNCCn3nc(C)cc3C)c(-c3ccc(F)cc3)n2)cc1 | 63* | 0.27 | -26 | 74 | -1.8
COC(=O)c1ccccc1NC(=O)N1CCN(c2ccc(F)cc2)CC1 | 9 | 0.55 | 51* | 34 | 0.0098
O=C(NC12CC3CC(CC(C3)C1)C2)N1CCN(C2CCCCC2)CC1 | 85* | 1.1 | -20 | -4 | -0.73
COc1ccc(C(=O)NCc2nnc(SCC(=O)N3CCC(C)CC3)o2)cc1 | -4 | 0.64 | -12 | 6 | 0.22
C=CCN(c1ccccc1Cl)S(=O)(=O)c1cc(C(=O)N2CCCC2)ccc1Cl | / | -1.4 | -5 | / | /
O=C(CSc1nc2ccccc2c(=O)n1-c1ccc(F)c(Cl)c1)Nc1cccc(S(=O)(=O)N2CCOCC2)c1 | 41 | 0.052 | -54 | 7 | 0.03
COC(=O)CCSc1cc(NCCOC(C)=O)c([N+](=O)[O-])c2nonc12 | 84* | 0.6 | 27 | -1 | -1.9
CC(=O)c1cc(-c2ccccc2)n(CCC(=O)NC2CCCCC2)c1C | 83* | 0.15 | 2 | -4 | -0.19
O=C(NCCc1ccc(Cl)cc1)c1ccc(CNc2c(N3CCOCC3)c(=O)c2=O)cc1 | / | -0.19 | -6 | / | 0.78
COC(=O)[C@@]1(Cc2ccc(F)cc2)[C@H]2c3cc(C(=O)N(C)C)n(CCc4ccccn4)c3C[C@H]2CN1C(=O)c1ccccc1 | 91* | 0.92 | -56 | -5 | -0.34
CC(c1c(O)c2ccccc2[nH]c1=O)C1(C)CCC(O)C(C)(C)O1 (stereo not given) | 19 | -0.17 | 25 | 0 | /
Cc1nc2c(C(=O)NCc3cccs3)cnn2c(C)c1Cc1ccccc1 | 54* | 1.4 | -46 | -5 | 0.036
SMILES | L major viab | Cl transport mod | Calpain2 inh | WT yeast gro inh | ROMK primary
O=C(Cn1nc(C(=O)O)c2ccccc2c1=O)Nc1nc(-c2ccccc2)cs1 | / | 1 | -3 | / | /
COc1ccc(-c2cn(-c3ccc(OC)cc3)c3[n+]2-c2ccccc2CC3)cc1 | 100* | -1.7 | -25 | 2 | /
CCc1ccc(/C=C/C(=O)c2c(C)cc(C)[nH]c2=O)cc1 | 59* | / | -18 | -14 | /
O=C(CSC(=S)N1CCCCC1)N1N=CCC1c1ccccc1 (stereo not given) | 51* | -0.74 | -9 | 2 | -0.91
CNC(=O)c1cc(NC(=O)CCn2nc(-c3ccccc3)c3ccccc3c2=O)ccc1OC | / | -0.18 | -20 | / | /
Clc1ccc(-c2nnnn2-c2ccc(Cl)c(Cl)c2)cc1Cl | 14 | -0.51 | 55* | 79* | -0.62
C/C(=N\NC1=NCCN1)c1ccccc1 | / | -1.2 | -5 | / | /
CCCCCC(=O)N/N=C/c1ccc([N+](=O)[O-])o1 | 85* | 0.69 | -4 | 1 | /
CN1CCN(C(=S)c2cn(Cc3ccc(Br)cc3)c3ccccc23)CC1 | 53* | / | -55 | 79* | -0.15

Screens as filed in PubChem BioAssay.
